Screens (PubChem BioAssay)
In the library only some 4% were active in any assay of this set; here they are far more common.
D1 antag = Antagonist of Human D 1 Dopamine Receptor: qHTS | D(1A) dopamine receptor (Homo sapiens), P21728 | activity change, negative = inhibition, % at 10 µM | HEK293 TREx D1 cells, calcium flux, dopamine EC80; hits give low values | 3.2% of 360,000 active; in the data active = activity change below about -30%; note: % is set by controls: 0 for no effect and ±100 for the full control effect
Target sequence (P21728 whole entry, looked up): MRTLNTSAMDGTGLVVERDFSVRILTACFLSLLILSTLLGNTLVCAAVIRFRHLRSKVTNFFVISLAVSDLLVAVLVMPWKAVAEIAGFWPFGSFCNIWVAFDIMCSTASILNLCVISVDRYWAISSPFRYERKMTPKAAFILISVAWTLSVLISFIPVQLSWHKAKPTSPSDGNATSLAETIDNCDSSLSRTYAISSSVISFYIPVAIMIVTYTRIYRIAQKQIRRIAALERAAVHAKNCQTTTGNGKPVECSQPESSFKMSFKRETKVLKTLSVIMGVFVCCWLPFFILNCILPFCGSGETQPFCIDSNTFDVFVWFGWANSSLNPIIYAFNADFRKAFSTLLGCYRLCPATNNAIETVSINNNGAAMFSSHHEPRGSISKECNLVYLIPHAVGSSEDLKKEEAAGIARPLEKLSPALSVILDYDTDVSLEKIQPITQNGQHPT
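Allosteric or orthosteric antagonism assessed as attenuation of the calcium response to EC80 dopamine, added 180 s after compound, in induced HEK293 Trex D1 cells loaded with no-wash calcium dye.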
D1 agonist = Allosteric Agonists of the Human D1 Dopamine Receptor: qHTS; D(1A) dopamine receptor (Homo sapiens), P21728; HEK293 T-REx D1 cells, calcium flux, agonist mode; activation, % at 2 µM; 1% of 360,000 active; AID 504660, 2011; note: 0% is about no effect
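Tetracycline-induced HEK293 TREx D1 cells, force-coupled to calcium signalling, were dye-loaded with a no-wash calcium kit. Compound was pin-added after a 10 s baseline. Fluorescence was read kinetically at 1 cycle/s for 180 s, with calcium rises flagged as agonism.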
D1 potentiator = Potentiators of Human D1 Dopamine Receptor: qHTS; HEK293 TREx D1 cells, calcium flux, dopamine EC20 potentiation; AID 504651, 2011; 0.036% of 360,000 active; potentiation, % at 10 µM; in the data active = potentiation above about 30%; note: 0% is about no effect
TRHR PAM = qHTS for Small Molecule Agonists and Allosteric Enhancers of Human TRH Receptor: Primary Screen for Enhancers; Thyrotropin-releasing hormone receptor (Homo sapiens), P34981; TRHR cells, fluo-8 calcium fluorescence, EC20 TRH enhancement; enhancement, % at 2 µM; 0.66% of 360,000 active; AID 493056, 2011; in the data active = enhancement above about 30%; note: 0% is about no effect
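TRHR-expressing cells loaded with fluo-8 calcium dye were read kinetically (ex 480/em 530) during compound addition, then stimulated with an EC20 of TRH (10 nM final). Enhancement of the Gq-mediated intracellular calcium response was scored.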
TRHR ag = qHTS for Small Molecule Agonists and Allosteric Enhancers of Human TRH Receptor: Primary Screen for Agonists; Thyrotropin-releasing hormone receptor (Homo sapiens), P34981; TRHR cells, calcium flux fluo-8, FDSS agonist mode; AID 493084, 2011; activation, % at 2 µM; 0.18% of 360,000 active; note: 0% is about no effect
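Fluo-8-loaded TRHR cells; 10 s baseline, compound added, kinetic Ca2+ fluorescence read 1/s, agonist mode.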
Glioma ERSR ind = qHTS for Inducers of the Endoplasmic Reticulum Stress Response (ERSR) in Human Glioma: qHTS. AID 602332, 2012. 0.02% of 420,000 active. U87-MG GRP78 promoter luciferase reporter, 16 h. Potency, µM, for inactives: at the top dose activation, usual class: activators; active = well fitted activation curve with a large enough effect; inconclusive = small, poorly fitted or top-dose-only effect; inactive = no such curve, though single readings can be large or run the other way; note: potency is the fitted concentration of half-maximal effect; series mostly up to about 76 µM; % of control where 0% means no effect; nearly all actives have a fitted effect of over 35% in size
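Stably transfected U87-MG human glioma cells carrying a GRP78-based luminescent sensor were seeded at 1000 cells/well, pin-dosed with compounds and incubated 16 h. Luciferase reagent was then added, and end-point luminescence was read after 10 min at room temperature.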
* = called active by the depositor; ? = inconclusive; / = no result given; ! = a repeat was not active. Cut-off read from the data, not from the text of the source, unless noted: active = activation above about 30%; inactive = the rest.

SMILES	D1 antag	D1 agonist	D1 potentiator	TRHR PAM	TRHR ag	Glioma ERSR ind
COc1ccc(C)cc1S(=O)(=O)NC1CC1	1.3	-0.4	-0.9	-0.3	0.6	-3.0%
Cc1cc(C)n2c(SCC(=O)N3CCN(S(=O)(=O)c4ccc(Cl)cc4)CC3)nnc2n1	-12.2	1.2	3.0	3.9	-0.2	-0.2%
CN(Cc1ccccc1)S(=O)(=O)c1ccc(OCC(=O)N2CCOCC2)cc1	-32.0*	8.1	-2.6	-4.5	-0.3	-7.8%
CCn1c(/C=C/c2ccccc2[N+](=O)[O-])nc2ccccc2c1=O	5.0	5.3	5.5	40.1*	-0.7	-1.7%
CCCCCCCCNC(=O)/C(C#N)=C/c1ccc2c(c1)OCCO2	-5.7	6.6	0.3	8.4	-0.5	-2.1%
Cc1cc(C)cc(Nc2cc(C(=O)NCCCN(C)C3CCCCC3)c3ccccc3n2)c1	-25.5	43.7*	-1.4	2.8	9.2	0.6%
COc1ccc(CCN(C)C2CCCN(S(C)(=O)=O)C2)cc1OC (configuration not stated)	6.7	3.0	-2.8	-6.1	-0.3	0.0%
Cc1ccc(OCC(=O)Nc2cc(-c3nc4cc(Cl)ccc4o3)ccc2C)c(C)c1	/	/	/	/	/	0.7%
Cc1ccc(/C=N/NC(=O)c2nnn(-c3nonc3N)c2-c2ccccc2)o1	-14.6	34.4*	-4.2	5.2	-0.2	-0.5%
CCCN1C(=O)c2cc(C(=O)Nc3ccc(OC)cc3OC)ccc2C1Nc1ccc(OC)cc1OC (configuration not stated)	-28.2	2.0	-2.9	1.5	-1.5	-2.8%
CCCCN(C)C(=O)C1CCC(CNS(=O)(=O)c2ccc3c(c2)CC(C)N3C(C)=O)CC1 (configuration not stated)	-35.8*!	2.2	-8.8	0.8	-0.1	8.1%
CCOC(=O)c1[nH]c(CN2CCN(c3ccc(OC)cc3)CC2)c(C(=O)OCC)c1C	13.3	64.4*	/	-6.4	5.8	0.8%
Cc1cccc(OCC(=O)Nc2cccc3cccnc23)c1C	-44.7*	4.6	1.0	5.0	-0.8	-2.0%
CC(C)NC(=O)C1CCCN(c2ncnc3c2nc2n3CCCCC2)C1 (configuration not stated)	4.8	-0.6	0.8	-6.6	0.1	-0.3%
CCc1ccc(N(CC(=O)NC2CCCC2)C(=O)CCC(=O)Nc2ccccn2)cc1	-1.1	-0.2	-0.1	31.4*	0.6	-0.5%
COC(=O)c1sccc1NC(=O)Nc1ccccc1OC	-80.0*	-1.1	-8.2	-2.8	-0.2	-3.1%
Cc1noc(/C=C/N(C)C)c1S(=O)(=O)N1CCCC(C(=O)NCc2ccc(Cl)cc2)C1 (configuration not stated)	-2.3	8.4	-6.3	-2.0	-1.2	-3.5%
Cc1c(-c2cccc(NC(=O)c3ccc(F)c(F)c3)c2)nc2ncccn12	-36.4*	0.3	-1.5	0.0	-0.5	-2.2%
Cc1nc2nc(SCC(=O)NC3CCCCC3)nn2c(C)c1Cc1ccccc1Cl	-14.8	-0.3	-0.9	-5.2	-0.5	0.2%
N#Cc1c(N)nc2c3c(sc(=N)c2c1N)NC(=O)CC3c1ccccc1 (configuration not stated)	-34.6*	-0.8	-2.6	-4.4	-0.8	10.9%
COC(=O)CN1C(=O)[C@H]2[C@@H](/C=C/c3ccccc3)N3C(=O)CN(CCO)C(=O)[C@@]3(Cc3ccccc3)[C@H]2C1=O	-1.9	1.3	-5.2	-0.1	0.2	-3.1%
O=C(NC(NNc1ccc([N+](=O)[O-])cc1)(C(F)(F)F)C(F)(F)F)c1ccc(Cl)cc1	-54.2*	30.6*	-9.8	-2.7	4.2	-2.8%
Cc1cccc(-c2ccc3ncnc(NCc4cccs4)c3c2)c1	-46.0*!	8.4	-9.9	4.5	0.3	-3.7%
COc1ccccc1C(=O)COC(=O)C(NC(=O)Cc1ccccc1)C(C)C (configuration not stated)	/	/	/	/	/	-0.1%
Cc1ccc(N(C)S(=O)(=O)c2cccc(C(=O)Nc3ccc(N4CCOCC4)cc3)c2)cc1	-39.3*	3.4	-7.3	12.4	0.5	-3.7%
SMILES	D1 antag	D1 agonist	D1 potentiator	TRHR PAM	TRHR ag	Glioma ERSR ind
CCS(=O)(=O)c1c(Nc2cc(C)ccc2C)sc(C(=O)c2ccccc2)c1N	38.5	41.1*	5.0	0.0	-1.8	?
O=C(Nc1ccncc1)c1cn(-c2ccccc2)nc1-c1cccs1	-49.3*	16.6	-24.4	16.0	0.2	-2.0%
COc1cc(/C=C/C(=O)OCC(=O)Nc2ccc(S(N)(=O)=O)cc2)ccc1O	5.0	1.2	-2.2	0.7	0.7	-3.0%
CC(C)CC(NC(=O)C1CCC(C)CC1)C(=O)Nc1ccccn1 (configuration not stated)	-32.4*	0.4	-6.6	-12.1	-0.3	-5.5%
CCCc1nc2sc3ccccc3c(=O)c2c(=O)n1Cc1ccco1	42.0	80.2*	11.4	8.4	0.1	-2.8%
C/C(=N\NC(=O)C(O)c1ccccc1)c1ccc(C)s1 (configuration not stated)	/	/	/	/	/	0.4%
CC(=O)c1cccc(NC(=O)CCC(=O)c2ccc(F)cc2)c1	0.1	3.9	0.4	-3.6	0.3	0.3%
CCOC(=O)C(NCCc1ccccc1F)(NC(=O)CC)C(F)(F)F (configuration not stated)	-10.8	2.9	2.0	34.3*	-3.7	-1.3%
CN1CC2(C)OC(=O)C(Cl)=C2CC1c1ccccc1 (configuration not stated)	-54.7*	2.8	-5.6	-2.7	-0.2	-4.3%
COc1ccc(CCNC(=O)COc2ccc(-c3ccc(C)cc3)cc2)cc1OC	-30.9*	2.1	-1.4	1.5	0.1	-1.1%
COC(=O)c1cc(NC(=O)c2nn(C)c3c2COc2ccccc2-3)cc(C(=O)OC)c1	-54.8*	0.1	-1.5	4.8	-0.3	-3.3%
CCOc1ccc(Oc2nc(N(CC)CC)nc(N3CCOCC3)n2)nn1	3.8	0.7	3.2	-1.9	0.8	1.4%
O=C(COc1ccccc1)Nc1c(C(=O)N2CCN(c3ccc(F)cc3)CC2)oc2ccccc12	-30.7*	5.0	-9.6	16.2	-0.8	1.6%
O=C(Nc1c(-c2ccc(F)cc2)nc2ccccn12)c1ccccc1F	21.0	0.5	1.9	2.1	0.6	-2.6%
O=C(NC1CCCC1)C(=O)N(Cc1cccnc1)C(C(=O)NCc1ccco1)c1ccccc1F (configuration not stated)	-4.7	1.3	-4.2	-2.1	0.4	9.9%
Cc1cccc(C)c1NC(=O)c1cc(S(=O)(=O)N2CCc3ccccc32)cn1C	-47.3*	9.8	-15.7	1.2	-0.3	-0.2%
CCOC(=O)Cn1ccc(NC(=O)c2ccc(F)cc2)n1	4.3	2.8	-3.2	4.9	0.9	2.3%
COC(=O)c1ccc(OCC(O)CN2C(=O)c3ccccc3C2=O)cc1 (configuration not stated)	-30.6*	2.6	-10.6	-1.6	0.8	9.2%
